Common to all, as to assay: NCI-60 one-dose screen, 48 h (100 = growth as untreated, 0 = no growth, -100 = all killed)
The subject of one assay is SK-MEL-2 melanoma. Conditions: 10 µM unless noted.
The next assay relates to EKVX NSCLC. To be noted: 10 µM unless noted.
The next assay relates to SN12C renal. To be noted: 10 µM unless noted.
Another assay deals with UO-31 renal. Conditions: 10 µM unless noted.
The next assay deals with TK-10 renal. Conditions: 10 µM unless noted.
A further assay relates to ACHN renal. To be noted: 10 µM unless noted.
The test system of another assay is CAKI-1 renal. To be noted: 10 µM unless noted.
In the next assay the test system is CCRF-CEM leukemia. To be noted: 10 µM unless noted.
Another assay relates to MOLT-4 leukemia. To be noted: 10 µM unless noted.
In a further assay the test system is SR leukemia. To be noted: 10 µM unless noted.
A further assay relates to RPMI-8226 leukemia. To be noted: 10 µM unless noted.
The subject of another assay is OVCAR-8 ovarian. Conditions: 10 µM unless noted.
A further assay relates to OVCAR-5 ovarian. Conditions: 10 µM unless noted.
In a further assay the test system is SK-OV-3 ovarian. Conditions: 10 µM unless noted.
A further assay deals with IGROV1 ovarian. Conditions: 10 µM unless noted.
The next assay deals with OVCAR-3 ovarian. To be noted: 10 µM unless noted.
Another assay deals with HS 578T breast. To be noted: 10 µM unless noted.
For a further assay, the system named is NCI/ADR-RES ovarian. To be noted: 10 µM unless noted.
In another assay the test system is A498 renal. Conditions: 10 µM unless noted.
A further assay has as its system OVCAR-4 ovarian. Conditions: 10 µM.

About 83,000 compounds went through this panel and 20% of them were active in at least one assay; those are over-represented in the sample as a whole.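 Single-concentration screen, 48 h exposure, 96-well plates. Endpoint: percent growth. Below 10 = active.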 Unmarked numbers belong to inactive results. Active and inactive are the calls of the source.

As for `C=C(CN=[N+]=[N-])[C@@H]1CC[C@]2(C)[C@H](CC[C@@H]3[C@H]4[C@H]5OC(=O)[C@@]4(CCC5(C)C)CC[C@]32C)[C@@]1(C)CCC#N`, the growth in the assay with SK-MEL-2 melanoma is 83.4% [100 µM]; in the assay on EKVX NSCLC it was 90.6% [100 µM]; with SN12C renal it was 76.2% [100 µM]; in the assay with UO-31 renal, 80.2% [100 µM]; in the assay on TK-10 renal, 105% [100 µM]; with ACHN renal, 93.9% [100 µM]. For the same compound, the growth is 53.5% [100 µM] in the assay on CAKI-1 renal; 74.6% [100 µM] in the assay on CCRF-CEM leukemia; 58% [100 µM] in the assay with MOLT-4 leukemia; 64% [100 µM] with SR leukemia; 57% [100 µM] in the assay on RPMI-8226 leukemia; 92.2% [100 µM] in the assay on OVCAR-8 ovarian. Further, the growth is 98.3% [100 µM] in the assay with OVCAR-5 ovarian; 75.4% [100 µM] in the assay with SK-OV-3 ovarian; 106% [100 µM] in the assay on IGROV1 ovarian; 82.5% [100 µM] in the assay with OVCAR-3 ovarian; 88.5% [100 µM] in the assay with HS 578T breast; 90.8% [100 µM] in the assay with NCI/ADR-RES ovarian.

As for `CCOC(CNC(=O)c1cccc([N+](=O)[O-])c1)OCC`, the growth in the assay with SK-MEL-2 melanoma was 97.2%; in the assay on EKVX NSCLC, 97.4%; with SN12C renal, 92.7%; in the assay on UO-31 renal it was 81.8%; in the assay with TK-10 renal, 82.8%; with ACHN renal, 108%. Moreover, the growth was 84.5% with A498 renal; 111% in the assay with CCRF-CEM leukemia; 100% in the assay with MOLT-4 leukemia; 95.4% with SR leukemia; 141% in the assay on RPMI-8226 leukemia; 95.3% in the assay on OVCAR-8 ovarian. For the same compound, the growth with OVCAR-5 ovarian is 101%; in the assay on OVCAR-4 ovarian, 109%; with SK-OV-3 ovarian, 108%; with OVCAR-3 ovarian it was 96.5%; in the assay on NCI/ADR-RES ovarian, 97.9%.

For the compound `CCCN1CC(c2ccc(OC)c(OC)c2)=C(c2cn(C(=O)OCC)c3ccccc23)C1=O`, the growth in the assay with SK-MEL-2 melanoma is 53.3%; with EKVX NSCLC, 55.6%; with SN12C renal, 53%; in the assay on UO-31 renal, 39.4%; with TK-10 renal it was 89.6%; with ACHN renal, 37%. Also, the growth was 25.8% with CAKI-1 renal; 38.7% in the assay with MOLT-4 leukemia; 25.3% in the assay on SR leukemia; 63.8% with RPMI-8226 leukemia; 71.5% in the assay on OVCAR-8 ovarian; 83.1% in the assay with OVCAR-5 ovarian. Also, the growth in the assay on OVCAR-4 ovarian is 62.3%; with IGROV1 ovarian, 40.2%; in the assay on OVCAR-3 ovarian, 2% (active); in the assay on HS 578T breast it was 48.1%; with NCI/ADR-RES ovarian, 29.5%.

These data come from PubChem BioAssay (NCI).
